# Laboratory results taken from the supplement of paper PMC9433436.
# ± gives the standard deviation of the averaged measurements. Whole data set: some 4,100 sequences, median “relative kcat/Km (krel) vs genomic leader AAAGAU” near 1.7, cut for the highest 2% near 6.5. For the sample, the highest values were picked, then their nearest neighbours and some sequences at random.
# Molecular target: T1, E. coli RNase P holoenzyme (M1 P RNA + rnpA protein) (UniProt P0A7Y8)
# T1 sequence: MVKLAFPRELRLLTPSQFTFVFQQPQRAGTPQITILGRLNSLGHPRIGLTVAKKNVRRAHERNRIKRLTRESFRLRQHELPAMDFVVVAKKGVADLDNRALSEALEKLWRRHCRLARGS
# Assay: relative kcat/Km (krel) vs genomic leader AAAGAU (relative (reference leader = 1)); higher = faster RNase P cleavage
# Protocol: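 HTS-Kin: a pool of ptRNA-Met (21C construct) with all 4096 combinations of 5' leader nucleotides N(-6) to N(-1) was processed in vitro by E. coli RNase P (P RNA + rnpA/C5 protein) under multiple-turnover conditions at 37 C, pH 8, 17.5 mM MgCl2. Residual substrate was Illumina-sequenced at several fractions reacted, and relative kcat/Km (krel) was computed by internal competition kinetics, calibrated to the genomic leader (AAAGAU = 1). The listed hexamer is the varied N(-6)..N(-1) leader (DNA letters), and it sits between a fixed 5' stem-loop flank (GCAUGCACGAAAGUGCGUGCUAUGAA) and the mature tRNA-Met starting GGCUACGUAGCUCAGUUGG. Two technical replicates are averaged.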
# [1] = fraction of substrate reacted: ~9-10% (9.79% repeat 1, 9.1% repeat 2)
# [2] = fraction of substrate reacted: ~13-16% (15.68% repeat 1, 13.17% repeat 2)
# [3] = fraction of substrate reacted: ~26-29% (28.66% repeat 1, 26.4% repeat 2)
Sequence,relative kcat/Km [1],relative kcat/Km [2],relative kcat/Km [3]
GCCTGG,–,–,0.776 ± 0.2
AGTTAA,3.63 ± 1.5,5.9 ± 0.68,7.15 ± 2.6
TTTGCT,0.76 ± 0.28,0.721 ± 0.56,0.983 ± 0.097
GGCACA,1.43 ± 0.55,1.26 ± 0.95,2.08 ± 0.64
TATTGT,0.735 ± 0.4,–,–
CTTCCC,1.37 ± 0.18,1.5 ± 1.2,1.93 ± 0.53
ATCCGA,4.57 ± 1.7,4.95 ± 0.73,7.19 ± 2.7
ACGTTC,2.18 ± 0.36,2.45 ± 0.76,3.59 ± 1.4
GCCTGC,2.23 ± 0.7,3.39 ± 0.37,4.68 ± 2.1
TTACAC,4.14 ± 1.9,4.92 ± 0.61,6.4 ± 2.5
GGCTAT,2.25 ± 0.98,1.99 ± 0.48,2.88 ± 0.85
AACTGT,0.625 ± 0.14,0.97 ± 0.59,0.608 ± 0.51
ACAGTT,1.6 ± 1.2,1.27 ± 0.62,1.3 ± 0.82
TACAAT,2.84 ± 0.75,4.74 ± 0.94,7.14 ± 3.4
ATCATT,3.39 ± 1.4,4.551 ± 0.032,6.49 ± 2.6
CACAGA,3.95 ± 0.46,4.77 ± 2,7.2 ± 2.4
AACAAC,2.99 ± 0.85,3.22 ± 0.17,4.45 ± 1.8
ATGCTG,–,–,0.658 ± 0.54
CACTAT,4.78 ± 1.4,6.06 ± 2,8.37 ± 3.9
CTCTAC,4.76 ± 1.6,6.63 ± 1.3,8.97 ± 3.6
GGCGAA,2.38 ± 1.1,2.86 ± 0.39,3.85 ± 1.4
AATTAC,3.5 ± 1.7,3.97 ± 0.31,5.32 ± 1.9
TACGTT,1.82 ± 0.88,1.95 ± 0.067,2.61 ± 1
AGAAAC,3.18 ± 0.43,2.7 ± 0.75,3.84 ± 1.5
ATCTTG,–,1.15 ± 0.053,2.716 ± 0.019

Sequence,relative kcat/Km [1],relative kcat/Km [2],relative kcat/Km [3]
GACGGA,–,1.21 ± 1.1,0.922 ± 0.64
ACACCT,2.6 ± 1.3,1.66 ± 0.33,2.53 ± 1.6
TGCCAT,2.8 ± 0.93,2.89 ± 0.61,4.45 ± 1.8
ATCCGG,–,0.394 ± 0.063,0.881 ± 0.16
TCGGTG,0.643 ± 0.43,–,0.367 ± 0.27
TCCCGC,4.31 ± 2.6,5.2 ± 0.32,7.32 ± 3.2
GAGCAA,1.98 ± 0.29,2.27 ± 0.026,2.57 ± 0.78
TGCGAG,–,0.318 ± 0.22,1.39 ± 0.28
CGTCAT,2.843 ± 0.013,4.98 ± 1.9,6.96 ± 3.1
TGTGAA,2.72 ± 0.39,2.92 ± 0.98,3.58 ± 1.9
AAATCT,1.86 ± 0.61,2.09 ± 0.095,2.8 ± 0.68
ATGTTG,–,–,0.642 ± 0.16
AGTACT,2.34 ± 1.3,2.42 ± 0.095,3.74 ± 1.6
TACGCA,2.71 ± 1.7,4.27 ± 0.58,6.64 ± 3.4
AACAAG,–,1.32 ± 0.57,3.26 ± 0.69
GACGCA,3.33 ± 1.3,3.62 ± 0.97,5.24 ± 1.8
CGTATA,2.37 ± 0.34,2.75 ± 0.17,3.94 ± 1.5
CGCGCA,1.86 ± 0.068,2.64 ± 0.045,3.31 ± 0.91
ATTCAT,2.95 ± 1.6,3.71 ± 0.32,5.56 ± 2.2
TCCTGA,3.23 ± 0.83,4.19 ± 0.42,6.6 ± 2.5
ATCCAG,1.67 ± 0.93,1.77 ± 0.18,3.83 ± 0.61
GCTTAT,2.2 ± 0.24,3.15 ± 0.31,4.62 ± 1.7
AGTTAC,3.18 ± 1.6,5.31 ± 0.22,7.26 ± 2.7
GGCTAA,2.12 ± 0.85,2.32 ± 0.78,3.19 ± 0.8
TCTCGG,1.19 ± 1.1,0.684 ± 0.45,1.04 ± 0.15

Sequence,relative kcat/Km [1],relative kcat/Km [2],relative kcat/Km [3]
TTCTCG,2.16 ± 1.3,2.86 ± 0.45,4.91 ± 1.5
ATCCCT,2.7 ± 0.55,3.48 ± 0.4,4.42 ± 1.8
CTCGTA,3.1 ± 0.69,3.21 ± 0.68,4.83 ± 2
GATTAC,2.65 ± 0.6,4.2 ± 0.47,6.1 ± 2.1
ATCACA,2.67 ± 1,3.8 ± 0.55,5.18 ± 1.5
AGAACC,1.66 ± 1.1,1.82 ± 0.43,1.82 ± 0.17
CTAGTA,1.32 ± 0.52,0.841 ± 0.56,1.69 ± 0.87
CTGCCT,2.67 ± 0.64,1.47 ± 0.29,1.91 ± 0.022
ATTCCT,1.97 ± 0.65,2.19 ± 0.27,2.93 ± 1.1
TGCCAC,2.55 ± 1.6,3.121 ± 0.026,4.36 ± 1.6
ACCGAA,3.81 ± 1.6,4.31 ± 1,6.81 ± 3
TACATC,3.03 ± 0.57,4.44 ± 0.76,6.8 ± 2.7
TTCGTA,3.36 ± 1.3,4.26 ± 0.22,6.35 ± 2.4
ATCTCG,2.52 ± 2,2.14 ± 0.37,3.55 ± 1.2
AATTGA,2.34 ± 0.47,3.16 ± 0.37,4.64 ± 1.2
ACACGG,–,0.487 ± 0.4,–
TTGCTA,2.11 ± 1.3,1.43 ± 0.11,2.24 ± 0.7
ACCGGC,1.08 ± 0.83,–,–
CCTTCC,1.62 ± 0.022,1.51 ± 1.3,2.47 ± 0.27
TACAAC,3.75 ± 1.9,5.24 ± 0.76,7.11 ± 3
AGCTAC,1.27 ± 0.29,3.3102 ± 0.0027,4.78 ± 1.9
ATCAGA,3.76 ± 2,4.59 ± 0.2,7.03 ± 1.9
GACGCT,2.24 ± 0.19,2.17 ± 0.8,3.11 ± 1.4
GCTGTC,1.58 ± 0.93,0.624 ± 0.091,0.9566 ± 0.0067
TGCGCA,2 ± 0.91,1.69 ± 0.53,2.46 ± 0.77

Sequence,relative kcat/Km [1],relative kcat/Km [2],relative kcat/Km [3]
TCGTCA,2.78 ± 1.8,2.51 ± 0.12,3.63 ± 1.3
CCGCAG,–,–,1.14 ± 1.1
CACGTA,1.91 ± 1.1,2.23 ± 0.31,3.56 ± 1.4
AGTCTT,3.48 ± 0.67,3.72 ± 0.46,5 ± 2.2
ACCTCC,3.29 ± 2.2,3.3 ± 0.22,4.3 ± 0.6
GATAAC,2.1 ± 0.44,2.81 ± 0.13,3.66 ± 1
CGTTAG,2.87 ± 1.6,2.22 ± 0.3,4 ± 1.2
TCCCAC,4.44 ± 1.1,5.53 ± 1.1,7.79 ± 3
ACTCGT,–,–,2.02 ± 1.7
GCCAAC,1.34 ± 0.25,1.28 ± 1.1,3.94 ± 1
TGGGGT,–,–,1.83 ± 0.45
TATAAT,3.05 ± 0.91,3.72 ± 0.38,5.41 ± 2.8
AAACGA,2.12 ± 0.92,1.89 ± 0.67,2.21 ± 0.41
CTGCCA,1.58 ± 1,0.692 ± 0.67,1.19 ± 0.3
CCCATA,2.83 ± 1.3,3.03 ± 0.6,4.43 ± 1.7
TTGCAC,2.41 ± 1.3,2.27 ± 0.05,3.33 ± 0.78
GACAAG,2 ± 1.4,2.152 ± 0.02,4.06 ± 0.99
TGCGAA,1.78 ± 0.26,1.82 ± 0.69,2.43 ± 0.68
ATTCTA,2.57 ± 2.1,2.17 ± 0.23,2.44 ± 0.73
CCCTGT,–,–,1.59 ± 0.87
GTCGAA,4.23 ± 1.8,5.6 ± 0.65,8.71 ± 2.8
GACATT,3.42 ± 0.26,4.33 ± 1.3,6.4 ± 3.1
CCCCGA,3.63 ± 1.8,4.05 ± 0.29,4.96 ± 1.9
GGATGG,–,–,0.8644 ± 0.0076
TCCGAA,5.05 ± 1.9,6.23 ± 1.9,9.05 ± 3.9
